{"source": "paper PMC5700166", "key": {"[1]": {"target": "T1, GST-Nv-NF-kB (Ser allele) (Nematostella vectensis, UniProt A7UNT2 2-411)", "T1 sequence": "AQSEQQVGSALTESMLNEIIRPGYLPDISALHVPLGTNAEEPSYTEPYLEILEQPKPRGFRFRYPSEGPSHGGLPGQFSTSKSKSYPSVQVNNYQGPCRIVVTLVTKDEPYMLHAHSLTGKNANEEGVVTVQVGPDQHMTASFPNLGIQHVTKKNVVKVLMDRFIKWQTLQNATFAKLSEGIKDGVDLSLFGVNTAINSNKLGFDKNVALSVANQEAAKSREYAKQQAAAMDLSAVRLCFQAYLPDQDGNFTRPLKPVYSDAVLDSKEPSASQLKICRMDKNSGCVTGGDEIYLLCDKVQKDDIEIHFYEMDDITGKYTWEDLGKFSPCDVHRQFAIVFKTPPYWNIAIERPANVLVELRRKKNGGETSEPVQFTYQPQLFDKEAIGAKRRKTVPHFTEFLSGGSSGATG", "assay": "protein-binding microarray (PBM); PBM: ~300 nM protein, 6 mM HEPES pH 7.8, 80 mM KCl, 0.5 mM EDTA, 0.5 mM EGTA, 6% glycerol, 35 ng/ul poly-dIdC, 1% milk, 1 h, room temperature; high values mean tight binding", "settings": "dsDNA, one strand shown"}, "[2]": {"target": "GST-Hu-p50 (Homo sapiens, UniProt P19838 7-356)", "sequence (P19838 7-356)": "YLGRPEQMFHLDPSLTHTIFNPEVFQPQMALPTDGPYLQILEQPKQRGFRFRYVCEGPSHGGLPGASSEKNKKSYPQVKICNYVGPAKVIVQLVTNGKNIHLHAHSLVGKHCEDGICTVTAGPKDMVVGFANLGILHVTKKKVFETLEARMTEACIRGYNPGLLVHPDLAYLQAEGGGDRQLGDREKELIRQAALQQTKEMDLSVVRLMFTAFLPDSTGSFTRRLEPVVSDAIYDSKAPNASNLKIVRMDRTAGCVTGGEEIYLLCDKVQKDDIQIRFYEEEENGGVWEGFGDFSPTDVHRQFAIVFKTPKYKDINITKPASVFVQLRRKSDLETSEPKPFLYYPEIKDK", "assay": "protein-binding microarray (PBM); PBM: ~300 nM protein, 6 mM HEPES pH 7.8, 80 mM KCl, 0.5 mM EDTA, 0.5 mM EGTA, 6% glycerol, 35 ng/ul poly-dIdC, 1% milk, 1 h, room temperature; Ap Aiptasia and Nv Nematostella (sea anemones) / Co Capsaspora / Aq Amphimedon (sponge) / Dm Drosophila / Hu human; RHD is the Rel homology domain; high values mean tight binding", "settings": "dsDNA, one strand shown"}}, "data": [{"sequence": "CCGATTAACATCAAGGTACCCCCTGATGTTAATCGGGTCTTGATTCGCTTGACGCTGCTG", "values": [{"measurement": "binding signal", "setting": "[1]", "value": 3.84, "unit": "z-score"}, {"measurement": "binding signal", "setting": "[2]", "value": 3.34, "unit": "z-score"}]}, {"sequence": "CCGATTAACATCAGGGGAACACATGATGTTAATCGGGTCTTGATTCGCTTGACGCTGCTG", "values": [{"measurement": "binding signal", "setting": "[1]", "value": 5.55, "unit": "z-score"}, {"measurement": "binding signal", "setting": "[2]", "value": 3.37, "unit": "z-score"}]}, {"sequence": "CCGATTAACATCACGCAATTCCCTGATGTTAATCGGGTCTTGATTCGCTTGACGCTGCTG", "values": [{"measurement": "binding signal", "setting": "[1]", "value": 4.54, "unit": "z-score"}, {"measurement": "binding signal", "setting": "[2]", "value": 2.87, "unit": "z-score"}]}, {"sequence": "CCGATTAACATCAAAGGAATCCCTGATGTTAATCGGGTCTTGATTCGCTTGACGCTGCTG", "values": [{"measurement": "binding signal", "setting": "[1]", "value": 1.78, "unit": "z-score"}, {"measurement": "binding signal", "setting": "[2]", "value": 1.2, "unit": "z-score"}]}, {"sequence": "CCGATTAACATCACATTTTCCCATGATGTTAATCGGGTCTTGATTCGCTTGACGCTGCTG", "values": [{"measurement": "binding signal", "setting": "[1]", "value": 5.22, "unit": "z-score"}, {"measurement": "binding signal", "setting": "[2]", "value": 3.45, "unit": "z-score"}]}, {"sequence": "CCGATTAACATCAACTAATTCCCTGATGTTAATCGGGTCTTGATTCGCTTGACGCTGCTG", "values": [{"measurement": "binding signal", "setting": "[1]", "value": 4.35, "unit": "z-score"}, {"measurement": "binding signal", "setting": "[2]", "value": 2.11, "unit": "z-score"}]}, {"sequence": "CCGATTAACATCAATGCACCCCCTGATGTTAATCGGGTCTTGATTCGCTTGACGCTGCTG", "values": [{"measurement": "binding signal", "setting": "[1]", "value": 4.37, "unit": "z-score"}, {"measurement": "binding signal", "setting": "[2]", "value": 4.12, "unit": "z-score"}]}, {"sequence": "CCGATTAACATCAAGTAAATCCCTGATGTTAATCGGGTCTTGATTCGCTTGACGCTGCTG", "values": [{"measurement": "binding signal", "setting": "[1]", "value": 1.71, "unit": "z-score"}, {"measurement": "binding signal", "setting": "[2]", "value": 2.28, "unit": "z-score"}]}, {"sequence": "CCGATTAACATCAGGGAAAACCATGATGTTAATCGGGTCTTGATTCGCTTGACGCTGCTG", "values": [{"measurement": "binding signal", "setting": "[1]", "value": 6.37, "unit": "z-score"}, {"measurement": "binding signal", "setting": "[2]", "value": 4.01, "unit": "z-score"}]}, {"sequence": "CCGATTAACATCACGGACTTCCCTGATGTTAATCGGGTCTTGATTCGCTTGACGCTGCTG", "values": [{"measurement": "binding signal", "setting": "[1]", "value": 2.24, "unit": "z-score"}, {"measurement": "binding signal", "setting": "[2]", "value": 1.25, "unit": "z-score"}]}, {"sequence": "CCGATTAACATCATGATGGGAAATGATGTTAATCGGGTCTTGATTCGCTTGACGCTGCTG", "values": [{"measurement": "binding signal", "setting": "[1]", "value": 1.98, "unit": "z-score"}, {"measurement": "binding signal", "setting": "[2]", "value": 2.02, "unit": "z-score"}]}, {"sequence": "CCGATTAACATCAGGGATTTACCTGATGTTAATCGGGTCTTGATTCGCTTGACGCTGCTG", "values": [{"measurement": "binding signal", "setting": "[1]", "value": 5.26, "unit": "z-score"}, {"measurement": "binding signal", "setting": "[2]", "value": 4.74, "unit": "z-score"}]}, {"sequence": "CCGATTAACATCAAAGAAATCCCTGATGTTAATCGGGTCTTGATTCGCTTGACGCTGCTG", "values": [{"measurement": "binding signal", "setting": "[1]", "value": 4.02, "unit": "z-score"}, {"measurement": "binding signal", "setting": "[2]", "value": 3.77, "unit": "z-score"}]}, {"sequence": "CCGATTAACATCAAGGTAATTCCTGATGTTAATCGGGTCTTGATTCGCTTGACGCTGCTG", "values": [{"measurement": "binding signal", "setting": "[1]", "value": 3.37, "unit": "z-score"}, {"measurement": "binding signal", "setting": "[2]", "value": 2.4, "unit": "z-score"}]}, {"sequence": "CCGATTAACATCACGTCCCCCCCTGATGTTAATCGGGTCTTGATTCGCTTGACGCTGCTG", "values": [{"measurement": "binding signal", "setting": "[1]", "value": 4.17, "unit": "z-score"}, {"measurement": "binding signal", "setting": "[2]", "value": 3.7, "unit": "z-score"}]}, {"sequence": "CCGATTAACATCAGGGGGCAAGATGATGTTAATCGGGTCTTGATTCGCTTGACGCTGCTG", "values": [{"measurement": "binding signal", "setting": "[1]", "value": 1.92, "unit": "z-score"}, {"measurement": "binding signal", "setting": "[2]", "value": 2.2, "unit": "z-score"}]}, {"sequence": "CCGATTAACATCAGGGGAGGTACTGATGTTAATCGGGTCTTGATTCGCTTGACGCTGCTG", "values": [{"measurement": "binding signal", "setting": "[1]", "value": 4.46, "unit": "z-score"}, {"measurement": "binding signal", "setting": "[2]", "value": 3.17, "unit": "z-score"}]}, {"sequence": "CCGATTAACATCAGGGGAGAACCTGATGTTAATCGGGTCTTGATTCGCTTGACGCTGCTG", "values": [{"measurement": "binding signal", "setting": "[1]", "value": 5.63, "unit": "z-score"}, {"measurement": "binding signal", "setting": "[2]", "value": 4.26, "unit": "z-score"}]}, {"sequence": "CCGATTAACATCAGGGAACCCCATGATGTTAATCGGGTCTTGATTCGCTTGACGCTGCTG", "values": [{"measurement": "binding signal", "setting": "[1]", "value": 1.33, "unit": "z-score"}, {"measurement": "binding signal", "setting": "[2]", "value": 2.54, "unit": "z-score"}]}, {"sequence": "CCGATTAACATCAACACCCCCCCTGATGTTAATCGGGTCTTGATTCGCTTGACGCTGCTG", "values": [{"measurement": "binding signal", "setting": "[1]", "value": 3.82, "unit": "z-score"}, {"measurement": "binding signal", "setting": "[2]", "value": 3.88, "unit": "z-score"}]}, {"sequence": "CCGATTAACATCAATTTGGGAAATGATGTTAATCGGGTCTTGATTCGCTTGACGCTGCTG", "values": [{"measurement": "binding signal", "setting": "[1]", "value": 2.36, "unit": "z-score"}, {"measurement": "binding signal", "setting": "[2]", "value": 1.3, "unit": "z-score"}]}, {"sequence": "CCGATTAACATCAGGACGTTCCCTGATGTTAATCGGGTCTTGATTCGCTTGACGCTGCTG", "values": [{"measurement": "binding signal", "setting": "[1]", "value": 1.14, "unit": "z-score"}, {"measurement": "binding signal", "setting": "[2]", "value": 1.71, "unit": "z-score"}]}, {"sequence": "CCGATTAACATCAAAATTCCACCTGATGTTAATCGGGTCTTGATTCGCTTGACGCTGCTG", "values": [{"measurement": "binding signal", "setting": "[1]", "value": 3.38, "unit": "z-score"}, {"measurement": "binding signal", "setting": "[2]", "value": 3.61, "unit": "z-score"}]}, {"sequence": "CCGATTAACATCAGGGGGTATACTGATGTTAATCGGGTCTTGATTCGCTTGACGCTGCTG", "values": [{"measurement": "binding signal", "setting": "[1]", "value": 4.26, "unit": "z-score"}, {"measurement": "binding signal", "setting": "[2]", "value": 3.99, "unit": "z-score"}]}, {"sequence": "CCGATTAACATCAAATATACCCCTGATGTTAATCGGGTCTTGATTCGCTTGACGCTGCTG", "values": [{"measurement": "binding signal", "setting": "[1]", "value": 2.88, "unit": "z-score"}, {"measurement": "binding signal", "setting": "[2]", "value": 2.88, "unit": "z-score"}]}, {"sequence": "CCGATTAACATCAAAAAAAGTCCTGATGTTAATCGGGTCTTGATTCGCTTGACGCTGCTG", "values": [{"measurement": "binding signal", "setting": "[1]", "value": 1.42, "unit": "z-score"}, {"measurement": "binding signal", "setting": "[2]", "value": 2.19, "unit": "z-score"}]}, {"sequence": "CCGATTAACATCAGGAAAATACCTGATGTTAATCGGGTCTTGATTCGCTTGACGCTGCTG", "values": [{"measurement": "binding signal", "setting": "[1]", "value": 3.24, "unit": "z-score"}, {"measurement": "binding signal", "setting": "[2]", "value": 3.12, "unit": "z-score"}]}, {"sequence": "CCGATTAACATCAGGGATCACCCTGATGTTAATCGGGTCTTGATTCGCTTGACGCTGCTG", "values": [{"measurement": "binding signal", "setting": "[1]", "value": 1.43, "unit": "z-score"}, {"measurement": "binding signal", "setting": "[2]", "value": 2.48, "unit": "z-score"}]}, {"sequence": "CCGATTAACATCAGGACAGTCCCTGATGTTAATCGGGTCTTGATTCGCTTGACGCTGCTG", "values": [{"measurement": "binding signal", "setting": "[1]", "value": 2.87, "unit": "z-score"}, {"measurement": "binding signal", "setting": "[2]", "value": 4.04, "unit": "z-score"}]}, {"sequence": "CCGATTAACATCAGGGGAAGGAATGATGTTAATCGGGTCTTGATTCGCTTGACGCTGCTG", "values": [{"measurement": "binding signal", "setting": "[1]", "value": 6.09, "unit": "z-score"}, {"measurement": "binding signal", "setting": "[2]", "value": 3.5, "unit": "z-score"}]}, {"sequence": "CCGATTAACATCAAACAATTCCCTGATGTTAATCGGGTCTTGATTCGCTTGACGCTGCTG", "values": [{"measurement": "binding signal", "setting": "[1]", "value": 5.01, "unit": "z-score"}, {"measurement": "binding signal", "setting": "[2]", "value": 3.72, "unit": "z-score"}]}, {"sequence": "CCGATTAACATCAGGGAAGCACCTGATGTTAATCGGGTCTTGATTCGCTTGACGCTGCTG", "values": [{"measurement": "binding signal", "setting": "[1]", "value": 3.97, "unit": "z-score"}, {"measurement": "binding signal", "setting": "[2]", "value": 5.24, "unit": "z-score"}]}, {"sequence": "CCGATTAACATCAGAATTCCCACTGATGTTAATCGGGTCTTGATTCGCTTGACGCTGCTG", "values": [{"measurement": "binding signal", "setting": "[1]", "value": 3.68, "unit": "z-score"}, {"measurement": "binding signal", "setting": "[2]", "value": 3.3, "unit": "z-score"}]}]}
